Data reported in PubChem BioAssay AID504465 (National Center for Advancing Translational Sciences (NCATS), 2011).
Screen size: about 2,100 compounds; about 210 (10%) were called active. About 53% were inconclusive and are not listed. Calls follow the shape of the dose curve; as a rule, active = well fitted inhibition curve with a large enough effect; inconclusive = small, poorly fitted or top-dose-only effect, or effect the other way; inactive = no such curve, though single readings can be large or run the other way. Some of the results follow. Entries that show only a call come without a potency.

Assay: IN Cell qHTS Assay for Inhibitors of the mTORC1 Signaling Pathway in MEF (Tsc2-/-, p53-/-) Cells: Sytravon; also: nearly all actives have a fitted effect of over 60% in size
Details: phospho-rpS6 immunofluorescence, 24 h; series mostly up to 38.3 µM
How it was run: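 Immunofluorescence of rpS6 phosphorylation (Ser235/236) in mouse embryonic fibroblasts lacking Tsc2 and p53, after 24 h compound exposure; Hoechst-normalized signal imaged, each well scored as % active cells relative to rapamycin (7.5 nM) and DMSO controls.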
Potency is read from the fitted curve at half-maximal effect.

Row | Structure (SMILES) | Potency
1 | O=C(Nc1ccc(F)c(F)c1)c1cc(S(=O)(=O)N2CCc3ccccc32)ccc1F | inactive
2 | CCCc1cc(=O)oc2cc(C)c3c(-c4ccccc4)c(C)oc3c12 | inactive
3 | Cc1cccc(CN2C(=O)c3ccccc3Sc3ccc(C(=O)NC4CCCCC4)cc32)c1 | inactive
4 | COc1ccc2c(c1)CC(C(=O)Nc1cc(Cl)ccc1C)CO2 (centres undefined) | inactive
5 | CC(=O)Nc1ccc(NC(=O)c2nc(S(=O)(=O)Cc3ccc(F)cc3)ncc2Cl)cc1 | 8.26 µM (active)
6 | O=C(Nc1ccc(Br)cc1)c1cc(S(=O)(=O)N2CCc3ccccc32)ccc1F | inactive
7 | CCCN1CCN(CCCNC(=O)c2cc3c(s2)-c2c(C)cccc2OC3)CC1 | 18.5 µM (active)
8 | CC(C)CS(=O)(=O)c1oc(-c2ccc(F)cc2)nc1S(=O)(=O)c1ccccc1 | 0.656 µM (active)
9 | Cc1cccc(C)c1NC(=O)c1cc(S(=O)(=O)N2CCCc3ccccc32)ccc1F | inactive
10 | Cn1cc(-c2cc3n(n2)CCC(=O)N3CC(=O)NCc2ccc(Cl)cc2)c2ccccc21 | inactive
11 | COc1ccccc1CNS(=O)(=O)c1cc(C(=O)Nc2cccc(C(F)(F)F)c2)ccc1F | inactive
12 | CC(=O)N1c2ccc(S(=O)(=O)NCC3CCC(C(=O)Nc4cc(C)cc(C)c4)CC3)cc2CC1C (centres undefined) | inactive
13 | Cc1ccc(C)c(Cn2c(=O)n(CCCCCC(=O)NCc3ccc4c(c3)OCO4)c(=O)c3sccc32)c1 | inactive
14 | COc1ccccc1Nc1cc(C(=O)NCCCN(C)C2CCCCC2)c2ccccc2n1 | 1.65 µM (active)
15 | COc1ccc(OC)c(NC(=O)c2c(NCc3ccc(C)o3)sc3c2CCC(C)C3)c1 (centres undefined) | inactive
16 | Cn1nnnc1SCCCNCc1cccc(OCc2ccccc2Cl)c1 | inactive
17 | COc1ccc(CCCc2nnc(SCC(=O)Nc3cccc(F)c3C)o2)cc1 | inactive
18 | CCc1nnc(NC(=O)c2nc(S(=O)(=O)Cc3ccc(C)cc3)ncc2Cl)s1 | 20.7 µM (active)
19 | CC1CCN(C(=O)CN2c3ccc(C(C)C)cc3-c3ccccc3S2(=O)=O)CC1 | inactive
20 | COC(=O)c1c(-c2ccc(Cl)cc2)noc1N1CCN(c2cc(C)ccc2C)CC1 | inactive
21 | COc1ccc(-n2nc3c(N4CCCC(C(=O)NCc5ccccc5C)C4)nnc(C)c3c2C)cc1 (centres undefined) | 5.85 µM (active)
22 | COc1ccc(Br)c(C(=O)Nc2cc3c(cc2N2CCCC2)n(C)c(=O)c(=O)n3C)c1 | inactive
23 | CCN(CC)S(=O)(=O)c1ccc2oc(C(=O)NCc3ccccc3OC)c(C)c2c1 | inactive
24 | Cc1ccccc1Nc1c(-c2cccc(N(C)C)c2)nc2ccc(Br)cn12 | inactive
25 | COC(=O)c1ccc(C2C=C(c3ccc(Cl)cc3)Nc3nc4ccccc4n32)cc1 (centres undefined) | inactive

Row | Structure (SMILES) | Potency
26 | CCc1cccc(NC(=O)c2ccc(CNS(=O)(=O)c3ccc4c(c3)C(C)(C)C(=O)N4C)cc2)c1 | inactive
27 | Cc1cc(C)cc(NS(=O)(=O)c2ccc(-c3cc(C)no3)cc2)c1 | inactive
28 | O=C(NC1CCN(Cc2ccccc2)CC1)c1ccc(Cn2c(=O)c3ccccc3n(Cc3ccc(F)cc3)c2=O)cc1 | 2.61 µM (active)
29 | COc1ccccc1C(=O)Nc1nc2ccc(S(=O)(=O)N3CCCC3)cc2s1 | inactive
30 | CCOc1ccc(Nc2nc(N)c(C(=O)c3ccccc3Cl)s2)cc1 | inactive
31 | CC(NC(=O)c1c2c(nc3ccccc13)C(=O)N(C1CCCCC1)C2)c1ccccc1 (centres undefined) | inactive
32 | CCOc1ccc(NC(=O)Cn2c(=O)cc(C)c3c(C)nn(C)c32)cc1 | inactive
33 | Cc1ccc(N2CC(C(=O)NCCS(=O)(=O)N3CCN(c4ccccc4F)CC3)CC2=O)cc1 (centres undefined) | inactive
34 | COc1ccc2ncc3c(-c4ccc(C)c(C)c4)nn(CC(=O)Nc4ccccc4)c3c2c1 | inactive
35 | Cc1ccc(-c2nc(-c3cccs3)c(-c3cccs3)[nH]2)cc1 | inactive
36 | CCOc1ccccc1C(=O)N(Cc1ccco1)Cc1ccccc1F | inactive
37 | CCOC(=O)c1c(C)oc2nc(C)nc(NCc3ccc(Cl)cc3)c12 | inactive
38 | COc1ccc2nc(C)cc(Nc3ccc(Cl)c(Cl)c3)c2c1 | 13.1 µM (active)
39 | COc1cc(-c2nc(-c3ccccc3)c(-c3ccc(Br)cc3)[nH]2)cc(OC)c1O | inactive
40 | O=C(Nc1nnc(SCc2cc(=O)c3ccccc3[nH]2)s1)c1ccccc1 | inactive
41 | CN(C)C1(CNC(=O)COc2ccc(C(C)(C)C)cc2)CCCCC1 | inactive
42 | Cc1ccc(NS(=O)(=O)c2cc(-c3cnc(C4CC4)o3)ccc2C)cc1Cl | inactive
43 | CSc1ccc(CCNC(=O)C(C)n2nc(C)c3sc4ccccc4c3c2=O)cc1 (centres undefined) | 1.17 µM (active)
44 | CCOc1ccc(/C=C/c2nc(C#N)c(NCCCN(C)C)o2)cc1 | inactive
45 | COc1ccc(NC(=O)CN2C(=O)C(=O)c3ccccc32)c(OC)c1 | inactive
46 | Cc1ccc(CSc2oc(-c3ccco3)nc2S(=O)(=O)c2ccc(Cl)cc2)cc1 | inactive
47 | COc1ccc(CNC(=O)c2cc(-c3ccc(Br)s3)nc3ccccc23)c(OC)c1 | inactive
48 | Cc1ccccc1C(=O)N1CCC(c2nc3ccccc3s2)CC1 | inactive
49 | Cc1oc2ccc(O)c(CN3CCCCCC3)c2c1C(=O)Nc1cccc(Cl)c1C | inactive
